Source: PubChem
Tau fibril ThT: qHTS for Inhibitors of Tau Fibril Formation, Thioflavin T Binding; Microtubule-associated protein tau (Homo sapiens), P10636; hit rate 2.1% among 270,000; Potency, µM (series often up to 57.4 µM), for inactives: at the top dose activity, negative = inhibition, most hits filed as inhibitors; recombinant tau K18 P301L, heparin-induced fibrillization, ThT fluorescence; AID 1460, 2008; also: potency is read from the fitted curve at half-maximal effect; nearly all actives have a fitted effect of over 55% in size
Target sequence (P10636 561-689 P618L limits assumed): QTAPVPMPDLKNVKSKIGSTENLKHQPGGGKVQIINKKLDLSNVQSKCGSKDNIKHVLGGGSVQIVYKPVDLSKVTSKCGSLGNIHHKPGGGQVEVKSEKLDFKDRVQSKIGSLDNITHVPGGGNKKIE
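In this qHTS, human K18 P301L tau is incubated with compound and heparin for 6 hr at 37 C, and Thioflavin T fluorescence then reports fibril load.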
FBPA coupling cs: qHTS Assay for Inhibitors of Fructose-1,6-bisphosphate Aldolase from Giardia Lamblia: Coupling assay counterscreen; coupling enzyme system counterscreen, AmpLite Red fluorescence; activity change, negative = inhibition, % at 58.2 µM, hits read low; hit rate 0.67% among 290,000; AID 2472, 2010; in the data active = activity change below about -30%
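Final compound at 57.5 uM, incubated 10 min at RT with coupling enzyme reagent (glyceraldehyde-3-phosphate), then 20 min with substrate and AmpLite Red detection. Fluorescence read at 525/598 nm; tests interference with the coupling assay, not aldolase inhibition.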
Tau fluor cs: Counterscreen qHTS for Inhibitors of Tau Fibril Formation, Fluorescence Polarization. hit rate 0.93% among 280,000. tau K18 P301L (four-repeat tau fragment) Alexa594 fluorescence, heparin fibrillization. Potency, µM (series often up to 57.7 µM), for inactives: at the top dose activity change, negative = decrease; also: potency is read from the fitted curve at half-maximal effect; nearly all actives have a fitted effect of over 55% in size
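Human K18 P301L tau (15 uM unlabeled plus 0.24 uM Alexa 594-labeled, final) in 100 mM sodium acetate pH 7 was mixed with compound and 20 uM heparin and incubated 6 hr at 37 C.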
Sfp PPTase inh: qHTS Assay for Inhibitors of Bacillus subtilis Sfp phosphopantetheinyl transferase (PPTase) | Biochemical Sfp PPTase activity, qHTS | Potency, µM, for inactives: largest response in the series, negative = inhibition, hits mostly inhibitors | hit rate 3.5% among 310,000 | AID 1490, 2009;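 also: the enzyme is Sfp with the accession as filed and its product quenches rhodamine fluorescence; potency is read from the fitted curve at half-maximal effect; 0% = enzyme reaction without inhibitor and -100% = no enzyme wells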
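Fluorescence-quenching assay with 15 nM Sfp, 5 uM rhodamine-CoA and 12.5 uM BHQ-2-labelled ybbR peptide in pH 7.6 Hepes/MgCl2 buffer. Enzyme was pre-incubated with compound for 15 min at room temperature. Rate was taken from the 30-min fluorescence change (525/598 nm).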
G9a block: qHTS Assay for Inhibitors of Histone Lysine Methyltransferase G9a; G9a H3K9 monomethylation, AlphaScreen, 2 h; Potency, µM (doses to about 102 µM), inactives show at the highest dose activity, negative = inhibition, most hits filed as inhibitors; hit rate 8.8% among 350,000; AID 504332, 2011; also: potency is read from the fitted curve at half-maximal effect; nearly all actives have a fitted effect of over 75% in size
Target sequence (Q96KQ7 913-1193 limits assumed): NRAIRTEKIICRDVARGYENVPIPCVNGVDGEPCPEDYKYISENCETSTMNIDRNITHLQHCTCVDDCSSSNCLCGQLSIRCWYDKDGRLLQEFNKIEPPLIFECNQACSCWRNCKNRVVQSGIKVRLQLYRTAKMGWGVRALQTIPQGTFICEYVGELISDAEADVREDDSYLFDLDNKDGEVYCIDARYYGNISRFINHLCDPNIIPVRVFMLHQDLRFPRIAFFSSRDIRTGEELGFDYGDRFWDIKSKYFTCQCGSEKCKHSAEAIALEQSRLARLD
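Step 1: enzyme (final 20 nM) with compound, 15 min RT. Step 2: substrate peptide 500 nM and SAM 20 uM, 2 h RT. Step 3: anti-H3K9me1 antibody and AlphaScreen beads, 10 min, then plate read.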
Tau fibril FP: qHTS for Inhibitors of Tau Fibril Formation, Fluorescence Polarization; Microtubule-associated protein tau (Homo sapiens), P10636; K18 P301L tau heparin fibrillization, Alexa594 FP, 6 h; Potency, µM (series often up to 57.7 µM), inactives show at the top dose activity, negative = inhibition, most hits filed as inhibitors; hit rate 0.39% among 280,000; AID 1468, 2008; also: potency is read from the fitted curve at half-maximal effect; nearly all actives have a fitted effect of over 55% in size
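Compound effects on tau fibrillization are measured by Alexa 594 fluorescence polarization (ex 555, em 632 nm). K18 P301L tau is used at 15 uM with 0.24 uM labeled tracer, and 20 uM heparin induces aggregation over 6 hr at 37 C.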
* = called active by the depositor; ? = inconclusive; . = not tested or not shown; [ ] = remark or other dose. A selection: hits, their analogues and other compounds. The true share with any hit is near 11%. Unless noted, calls follow the shape of the dose curve; as a rule, active = well fitted curve in the direction sought with a large enough effect; inconclusive = small, poorly fitted or top-dose-only effect, or another doubt; inactive = no such curve, though single readings can be large; an effect the other way counts as inactive or inconclusive. Unless noted, % is scaled to controls: 0 for no effect and ±100 for the full control effect.

SMILES	Tau fibril ThT	FBPA coupling cs	Tau fluor cs	Sfp PPTase inh	G9a block	Tau fibril FP
Fc1ccc(NCc2n[nH]c(=S)n2Cc2ccccc2)cc1	-19%	0	?	-12%	7.9µM*	-3%
CCOC(=O)c1cccc(NC(=O)CCn2cccc2)c1	-14%	2	-20%	16%	40µM*	-13%
CC1Cc2cc(/C(O)=C3/C(=O)C(=O)N(CCN4CCOCC4)C3c3cccc(Cl)c3)ccc2O1 (stereo unspecified)	-1%	7	5%	7%	0%[12.7 µM]	11%
Oc1ccc(C(=S)N2CCCCC2)cc1	-4%	1	-12%	50µM*	45µM*	-3%
COc1ccc(N2CCN(C(=O)COC(=O)CNC(=O)c3ccc(Cl)cc3Cl)CC2)cc1	.	.	.	.	45µM*	.
COc1ccc(Cc2nnc(NS(=O)(=O)c3ccc([N+](=O)[O-])cc3)s2)cc1	.	9	.	-15%	40µM*	.
COc1cccc(-c2cnc(NCc3cc(Cl)ccc3O)n2C)c1	?	2	20µM*[quencher]	?	8.9µM*	15%
CCCN1C(=O)c2cc(C(=O)Nc3ccc(OC)cc3OC)ccc2C1Nc1ccc(OC)cc1OC (stereo unspecified)	-20%	-1	?	7%	22µM*	6%
O=c1c(-c2cc(F)cc(F)c2)nc2cncnc2n1Cc1ccc(F)cc1	.	2	.	-24%	-1%[12.7 µM]	.
COC(=O)c1ccc(C(=S)N2CCCCC2)cc1	0%	-1	-1%	14%	21%[12.7 µM]	3%
CC1CCN(C(=O)CN2C(=O)NC3(CCC(C)CC3)C2=O)CC1 (stereo unspecified)	.	.	.	.	4%[12.7 µM]	.
CCCCN(C)C(=O)C1CCN(Cc2cccnc2)CC1	.	0	.	-17%	14µM*	.
Cc1ccc2c(c1)-c1ccccc1S(=O)(=O)N2	-15%	-1	-9%	12%	-10%[12.7 µM]	4%
O=C(CCCCCn1nnc2ccccc2c1=O)Nc1ccccc1F	.	2	.	-1%	12%	.
C/C(=N\Nc1ccc(Cl)c(C(=O)O)c1)c1ccc2c(c1)OCO2	?	-8	-5%	-15%	4.5µM*	5%
COC(=O)c1cc(NC(=S)NCc2ccc(Cl)cc2)cc(C(=O)OC)c1	11%	1	14µM*[quencher]	-3%	11%[59 µM]	18µM*
O=C(CSc1n[nH]c(-c2ccncc2)n1)Nc1ccc(Cl)c(Cl)c1	.	2	.	-8%	2%	.
COc1ccc(CCC(C)N2CCOCC2)cc1 (stereo unspecified)	.	0	.	14%	-1%	.
CCOC(=O)C1=C(C)N=c2s/c(=C\c3cccc(OCC(=O)O)c3)c(=O)n2C1c1ccccc1 (stereo unspecified)	.	12	.	-21%	?	.
Cc1ccc(NC(=O)Cn2cc3c(n2)CCCCC3)cc1	3%	.	-5%	.	-4%[59 µM]	-7%
CN(CCCC1CCCC1)C(=O)CC1C(=O)NCCN1Cc1ccc(F)cc1 (stereo unspecified)	.	-1	.	-4%	79µM*	.
CC(Sc1nnc(-c2ccncc2)n1C)C(=O)NCC1CCCO1 (stereo unspecified)	.	.	.	.	0%	.
O=C(COc1ccc(F)cc1Cl)Nc1cccc(S(=O)(=O)N2CCCC2)c1	.	.	.	.	7%[59 µM]	.
COc1cc(CN2CCN(C(=O)CC(C)C)CC2)c([N+](=O)[O-])cc1OC	.	-6	.	?	18µM*	.
COc1ccc(/C=C2/NC(=O)N(CC(=O)Nc3cccc(C)c3)C2=O)cc1O	2%	0	-20%	-6%	19%[59 µM]	-4%
